Data from the supplement of paper PMC8728848.
Only a selection was taken, and the strongest signals are over-represented in it overall.

How the values were obtained:
Experiment in all cases: glycan array binding signal (z-score within array); higher = stronger binding
Details in all cases: glycan notation: IUPAC condensed, linker removed
Fuc(a1-2)Gal = target: Fuc(a1-2)Gal
How it was run: (§1)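 From the Consortium for Functional Glycomics database, 3228 arrays were curated, keeping only those whose protein sequence was available. Binding is given as a within-array Z-score averaged across arrays sharing a protein sequence and across linkers. Negative Z-scores can be read as non-binding.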

[1] = target: Fuc(a1-2)Gal(b1-3)GlcNAc(b1-3)[Fuc(a1-2)Gal(b1-3)GlcNAc(b1-6)]GalNAc
How it was run: as §1

[2] = target: Fuc(a1-2)Gal(b1-3)GlcNAc6S
How it was run: as §1

[3] = target: Fuc(a1-2)Gal(b1-4)GlcNAc(b1-2)Man(a1-3)[Fuc(a1-2)Gal(b1-4)GlcNAc(b1-2)Man(a1-6)]Man(b1-4)GlcNAc(b1-4)[Fuc(a1-6)]GlcNAc
How it was run: as §1

[4] = target: Fuc(a1-2)Gal(b1-4)GlcNAc(b1-3)GalNAc
How it was run: as §1

[5] = target: Fuc(a1-2)Gal(b1-4)GlcNAc(b1-3)[Fuc(a1-2)Gal(b1-4)GlcNAc(b1-6)]GalNAc
How it was run: as §1

[6] = target: Fuc(a1-2)[Gal(a1-3)]Gal(b1-3)GalNAc
How it was run: as §1

[7] = target: Fuc(a1-2)[Gal(a1-3)]Gal(b1-3)GlcNAc
How it was run: as §1

[8] = target: Fuc(a1-2)[Gal(a1-3)]Gal(b1-4)Glc
How it was run: as §1

[9] = target: Fuc(a1-2)[Gal(a1-3)]Gal(b1-4)GlcNAc(b1-3)GalNAc
How it was run: as §1

[10] = target: Fuc(a1-2)[GalNAc(a1-3)]Gal
How it was run: as §1

[11] = target: Fuc(a1-2)[GalNAc(a1-3)]Gal(b1-3)GlcNAc
How it was run: as §1

[12] = target: Fuc(a1-2)[GalNAc(a1-3)]Gal(b1-3)GlcNAc(b1-2)Man(a1-3)[Fuc(a1-2)[GalNAc(a1-3)]Gal(b1-3)GlcNAc(b1-2)Man(a1-6)]Man(b1-4)GlcNAc(b1-4)GlcNAc
How it was run: as §1

[13] = target: Fuc(a1-2)[GalNAc(a1-3)]Gal(b1-3)GlcNAc(b1-6)GalNAc
How it was run: as §1

[14] = target: Fuc(a1-2)[GalNAc(a1-3)]Gal(b1-4)Glc
How it was run: as §1

[15] = target: Gal(a1-4)Gal(b1-4)GlcNAc(b1-2)Man(a1-3)[Gal(a1-4)Gal(b1-4)GlcNAc(b1-2)Man(a1-6)]Man(b1-4)GlcNAc(b1-4)GlcNAc
How it was run: as §1

Gal(b1-2)Gal = target: Gal(b1-2)Gal
How it was run: as §1

Gal(b1-3)Gal = target: Gal(b1-3)Gal
How it was run: as §1

[16] = target: Gal(b1-3)GalNAc(a1-3)[Fuc(a1-2)]Gal(b1-4)Glc
How it was run: as §1

[17] = target: Gal(b1-3)GalNAc(a1-3)[Fuc(a1-2)]Gal(b1-4)GlcNAc
How it was run: as §1

[18] = target: Gal(b1-3)[Fuc(a1-4)]GlcNAc(b1-2)Man(a1-3)[Gal(b1-3)[Fuc(a1-4)]GlcNAc(b1-2)Man(a1-6)]Man(b1-4)GlcNAc(b1-4)[Fuc(a1-6)]GlcNAc
How it was run: as §1

[19] = target: Gal(b1-3)[Fuc(a1-4)]GlcNAc(b1-6)GalNAc
How it was run: as §1

[20] = target: Gal(b1-4)GalNAc(a1-3)[Fuc(a1-2)]Gal(b1-4)GlcNAc
How it was run: as §1

[21] = target: Gal(b1-4)GlcNAc(a1-6)Gal(b1-4)GlcNAc
How it was run: as §1

[22] = target: Gal(b1-4)GlcNAc(b1-3)Gal(b1-4)Glc
How it was run: as §1

[23] = target: Gal(b1-4)GlcNAc(b1-3)Gal(b1-4)[Fuc(a1-3)GlcNAc(b1-6)]Gal(b1-4)Glc
How it was run: as §1

[24] = target: Gal(b1-4)GlcNAc(b1-6)[Gal(b1-3)]GalNAc
How it was run: as §1

Gal3S(b1-4)GlcNAc = target: Gal3S(b1-4)GlcNAc
How it was run: as §1

GalNAc(b1-3)GalNAc = target: GalNAc(b1-3)GalNAc
How it was run: as §1

GalNAc(b1-4)Gal(b1-4)Glc = target: GalNAc(b1-4)Gal(b1-4)Glc
How it was run: as §1

GalNAc(b1-4)GlcNAc = target: GalNAc(b1-4)GlcNAc
How it was run: as §1

Kdn(a2-3)Gal(b1-4)Glc = target: Kdn(a2-3)Gal(b1-4)Glc
How it was run: as §1

[25] = target: Man(a1-2)Man(a1-3)[Man(a1-2)Man(a1-6)]Man(a1-6)[Man(a1-2)Man(a1-2)Man(a1-3)]Man(b1-4)GlcNAc(b1-4)GlcNAc
How it was run: as §1

[26] = target: Neu5Ac(a2-3)Gal(b1-3)GlcNAc(b1-3)Gal(b1-3)GlcNAc
How it was run: as §1

[27] = target: Neu5Ac(a2-3)Gal(b1-4)GlcNAc(b1-2)Man
How it was run: as §1

[28] = target: Neu5Ac(a2-3)Gal(b1-4)[Fuc(a1-3)]GlcNAc(b1-3)Gal(b1-4)[Fuc(a1-3)]GlcNAc(b1-3)Gal(b1-4)[Fuc(a1-3)]GlcNAc
How it was run: as §1

[29] = target: Neu5Ac(a2-3)[GalNAc(b1-4)]Gal(b1-4)GlcNAc(b1-3)GalNAc
How it was run: as §1

[30] = target: Neu5Ac(a2-6)Gal(b1-4)GlcNAc(b1-2)Man(a1-3)[Neu5Ac(a2-6)Gal(b1-4)GlcNAc(b1-2)Man(a1-6)]Man(b1-4)GlcNAc(b1-4)GlcNAc
How it was run: as §1

[31] = target: Neu5Ac(a2-6)Gal(b1-4)GlcNAc(b1-2)Man(a1-6)[Man(a1-3)]Man(b1-4)GlcNAc(b1-4)GlcNAc
How it was run: as §1

[32] = target: Neu5Ac(a2-6)GlcNAc(b1-4)GlcNAc
How it was run: as §1

Neu5Ac(a2-8)Neu5Ac = target: Neu5Ac(a2-8)Neu5Ac
How it was run: as §1

Neu5Ac(b2-6)GalNAc = target: Neu5Ac(b2-6)GalNAc
How it was run: as §1

[33] = target: Neu5Ac9Ac(a2-3)Gal(b1-4)GlcNAc
How it was run: as §1

[34] = target: Neu5Ac(a2-3)Gal(b1-3)]Neu5Ac(a2-3)Gal(b1-4)]GlcNAc
How it was run: as §1

Neu5Ac(a2-3)Gal(b1-4)Glc = target: Neu5Ac(a2-3)Gal(b1-4)Glc
How it was run: as §1

[35] = target: Neu5Ac(a2-3)Gal(b1-4)GlcNAc(b1-3)Gal(b1-4)GlcNAc(b1-3)[Neu5Ac(a2-3)Gal(b1-4)GlcNAc(b1-3)Gal(b1-4)GlcNAc(b1-6)]GalNAc
How it was run: as §1

[36] = target: Neu5Ac(a2-3)Gal(b1-4)GlcNAc6S
How it was run: as §1

[37] = target: Neu5Ac(a2-3)Gal(b1-4)[Fuc(a1-3)]GlcNAc
How it was run: as §1

[38] = target: Neu5Ac(a2-3)Gal(b1-4)[Fuc(a1-3)]GlcNAc(b1-2)Man
How it was run: as §1

[39] = target: Neu5Ac(a2-3)Gal(b1-4)[Fuc(a1-3)]GlcNAc6S
How it was run: as §1

[40] = target: Neu5Ac(a2-6)Gal(b1-4)GlcNAc(b1-3)Gal(b1-4)GlcNAc(b1-3)Gal(b1-4)GlcNAc(b1-2)Man(a1-3)[Neu5Ac(a2-6)Gal(b1-4)GlcNAc(b1-3)Gal(b1-4)GlcNAc(b1-3)Gal(b1-4)GlcNAc(b1-2)Man(a1-6)]GalNAc
How it was run: as §1

[41] = target: Neu5Ac(a2-6)Gal(b1-4)GlcNAc6S
How it was run: as §1

[42] = target: Neu5Ac(a2-8)Neu5Ac(a2-3)Gal(b1-4)GlcNAc
How it was run: as §1

[43] = target: Neu5Ac(a2-8)Neu5Ac(a2-3)[Gal(b1-3)GalNAc(b1-4)]Gal(b1-4)Glc
How it was run: as §1

[44] = target: Neu5Gc(a2-3)Gal(b1-3)GlcNAc
How it was run: as §1

[45] = target: Neu5Gc(a2-3)Gal(b1-4)[Fuc(a1-3)]GlcNAc
How it was run: as §1

[46] = target: Neu5Gc(a2-8)Neu5Gc(a2-3)Gal(b1-4)GlcNAc(b1-3)Gal(b1-4)GlcNAc
How it was run: as §1

B1: Gal 4 (Homo sapiens), Q8K419 (protein)
chain: MAYVPAPGYQPTYNPTLPYKRPIPGGLSVGMSVYIQGMAKENMRRFHVNFAVGQDDGADVAFHFNPRFDGWDKVVFNTMQSGQWGKEEKKKSMPFQKGKHFELVFMVMPEHYKVVVNGNSFYEYGHRLPVQMVTHLQVDGDLELQSINFLGGQPAAAPYPGAMTIPAYPAGSPGYNPPQMNTLPVMTGPPVFNPRVPYVGALQGGLTVRRTIIIKGYVLPTARNFVINFKVGSSGDIALHLNPRIGDSVVRNSFMNGSWGAEERKVAYNPFGPGQFFDLSIRCGMDRFKVFANGQHLFDFSHRFQAFQMVDTLEINGDITLSYVQI
Fuc(a1-2)Gal
  glycan array binding signal (z-score): -0.2
[1]
  glycan array binding signal (z-score): -0.088
[2]
  glycan array binding signal (z-score): 1.3
[3]
  glycan array binding signal (z-score): -0.202
[4]
  glycan array binding signal (z-score): -0.199
[5]
  glycan array binding signal (z-score): -0.189
[6]
  glycan array binding signal (z-score): 0.833
[7]
  glycan array binding signal (z-score): 2.91
[8]
  glycan array binding signal (z-score): 3.5
[9]
  glycan array binding signal (z-score): -0.006
[10]
  glycan array binding signal (z-score): -0.2
[11]
  glycan array binding signal (z-score): 4.09
[12]
  glycan array binding signal (z-score): 1.51
[13]
  glycan array binding signal (z-score): 1.99
[14]
  glycan array binding signal (z-score): 9.63
[15]
  glycan array binding signal (z-score): -0.194
Gal(b1-2)Gal
  glycan array binding signal (z-score): -0.201
Gal(b1-3)Gal
  glycan array binding signal (z-score): 0.459
[16]
  glycan array binding signal (z-score): 13.2
[17]
  glycan array binding signal (z-score): 2.3
[18]
  glycan array binding signal (z-score): -0.174
[19]
  glycan array binding signal (z-score): -0.193
[20]
  glycan array binding signal (z-score): 2.3
[21]
  glycan array binding signal (z-score): -0.188
[22]
  glycan array binding signal (z-score): 1.11
[23]
  glycan array binding signal (z-score): -0.185
[24]
  glycan array binding signal (z-score): -0.059
Gal3S(b1-4)GlcNAc
  glycan array binding signal (z-score): -0.136
GalNAc(b1-3)GalNAc
  glycan array binding signal (z-score): -0.182
GalNAc(b1-4)Gal(b1-4)Glc
  glycan array binding signal (z-score): -0.211
GalNAc(b1-4)GlcNAc
  glycan array binding signal (z-score): -0.18
Kdn(a2-3)Gal(b1-4)Glc
  glycan array binding signal (z-score): -0.243
[25]
  glycan array binding signal (z-score): -0.178
[26]
  glycan array binding signal (z-score): 0.182
[27]
  glycan array binding signal (z-score): -0.197
[28]
  glycan array binding signal (z-score): -0.198
[29]
  glycan array binding signal (z-score): -0.147
[30]
  glycan array binding signal (z-score): -0.187
[31]
  glycan array binding signal (z-score): -0.204
[32]
  glycan array binding signal (z-score): -0.205
Neu5Ac(a2-8)Neu5Ac
  glycan array binding signal (z-score): -0.203
Neu5Ac(b2-6)GalNAc
  glycan array binding signal (z-score): -0.196
[33]
  glycan array binding signal (z-score): -0.189

B2: Siglec-9 (Homo sapiens), Q9Y336 (protein)
chain: MLLLLLPLLWGRERAEGQTSKLLTMQSSVTVQEGLCVHVPCSFSYPSHGWIYPGPVVHGYWFREGANTDQDAPVATNNPARAVWEETRDRFHLLGDPHTKNCTLSIRDARRSDAGRYFFRMEKGSIKWNYKHHRLSVNVTALTHRPNILIPGTLESGCPQNLTCSVPWACEQGTPPMISWIGTSVSPLDPSTTRSSVLTLIPQPQDHGTSLTCQVTFPGASVTTNKTVHLNVSYPPQNLTMTVFQGDGTVSTVLGNGSSLSLPEGQSLRLVCAVDAVDSNPPARLSLSWRGLTLCPSQPSNPGVLELPWVHLRDAAEFTCRAQNPLGSQQVYLNVSLQSKATSGVTQGVVGGAGATALVFLSFCVIFVVVRSCRKKSARPAAGVGDTGIEDANAVRGSASQGPLTEPWAEDSPPDQPPPASARSSVGEGELQYASLSFQMVKPWDSRGQEATDTEYSEIKIHR
[34]
  glycan array binding signal (z-score): 1.76
Neu5Ac(a2-3)Gal(b1-4)Glc
  glycan array binding signal (z-score): 1.09
[35]
  glycan array binding signal (z-score): -0.187
[36]
  glycan array binding signal (z-score): 2.21
[37]
  glycan array binding signal (z-score): 1.14
[38]
  glycan array binding signal (z-score): 14.8
[39]
  glycan array binding signal (z-score): 16.8
[40]
  glycan array binding signal (z-score): 0.878
[41]
  glycan array binding signal (z-score): 1.58
[42]
  glycan array binding signal (z-score): -0.259
[43]
  glycan array binding signal (z-score): -0.214
[44]
  glycan array binding signal (z-score): -0.028
[45]
  glycan array binding signal (z-score): 0.005
[46]
  glycan array binding signal (z-score): -0.178
